The list is a sample of the results.
aSyn 5UTR act = Activators via SNCA 5'UTR binding, MLPCN | alpha-synuclein 5'UTR reporter, activators screen | activity score, % (tested at 7.5 µM), hits read low | 300,000 tested, 7.1% active; in the data active = activity score below about -60%
Hits are given with their value; i = inactive.

SMILES	aSyn 5UTR act
CCN(CC)c1ccc(C(=S)NC2CCCCC2)cc1	-64
CCNC(=O)COC(=O)c1[nH]c(C)c(C(=O)OC)c1C	-85
O=C(/C=C/c1ccc(Br)cc1)NC(=O)c1ccccc1O	-162
O=C(OCC(=O)N1CCCC1=O)c1nc(Cl)c(Cl)c(Cl)c1Cl	-131
Cc1nn(-c2ccccc2)c(/N=C/c2ccccc2O)c1-c1ccccc1	-176
COc1cccc(/C=N/Nc2cc(-n3nc(C)cc3-c3ccccc3)ncn2)c1O	i
O=C(Nc1cc(Br)ccc1O)c1cc(-c2ccccc2)on1	-131
CC(=O)c1cccc(NC(=O)CSc2ccc(-c3ccccn3)nn2)c1	i
Cc1ccc(-c2cn3nc(C)c(C)nc3n2)cc1	i
C/C(=N\NC(=O)c1ccc(F)cc1)c1ccccn1	-93
COC(=O)c1sccc1-c1ccc(/C=N/OC(=O)c2ccccc2)o1	-69
CCOC(=O)c1sc(NC(=O)CSc2nc3c(cc2C#N)CCCCCC3)c(C#N)c1C	-74
COc1ccc(C2OC3=C(Nc4cc(C)c(C)cc4N3)C2=O)cc1 (stereo not drawn)	-98.2
COc1cccc(/C=N/Nc2cc(Cl)nc(C)n2)c1O	-100.1
Cc1cc(N2CCN(c3ccc([N+](=O)[O-])c4cccnc34)CC2)c2ccccc2n1	i
Cc1ccc(NC(=O)c2cccc(C(=O)OC(C)C)n2)c(Br)c1	-73
N#Cc1ccc(C(=O)NC2=NCCS2)cc1	-140.9
COC(=O)c1c(NC(=O)c2ccc(Br)s2)sc2c1CCC2	-92
Cc1ccc(NC(=O)c2ccc(=O)[nH]n2)cc1C	-102
COc1nc(NC2CCCCC2)nc(NC(C)(C)C)n1	-69.8
COc1ccc(NC(=O)c2scc(S(=O)(=O)C(C)C)c2N)cc1	-193
O=C(NC1CCCC1)c1ccc(CSCc2ccccc2F)o1	-63
CCN(CC)c1ccc(N=Cc2c(C)[nH]c3ccccc23)cc1	i
S=c1[nH]nc(-c2ccncc2)n1/N=C/C(Cl)=C\c1ccccc1	-221
CCN1CCCC1CNC(=O)c1ccc2c(c1)NC(=O)/C(=C\c1ccc(C)cc1)S2 (stereo not drawn)	i
SMILES	aSyn 5UTR act
COc1ccc(-c2cc3ncnc(Cl)c3s2)cc1	-69.1
CCC(CC)C(=O)Nc1cccc(C(=O)NCCc2ccccc2)c1	-64.4
CCN(C(=O)c1ccco1)c1nc(-c2ccc(OC)cc2)cs1	-159
Cc1c(C(=O)c2ccccc2)oc2ccc3ccccc3c12	-116
CN(C)CCCN(C(=O)c1cc(-c2cccs2)nc2ccccc12)c1nc2ccc(F)cc2s1	i
Cc1cc(-c2ccccc2)n(-c2ccccc2)n1	-84
O=C(NC1=NCCS1)C1COc2ccccc2O1 (stereo not drawn)	i
COc1ccccc1C(=O)Nc1nc2cc3c(cc2s1)OCO3	-122
COCCn1c(C)cc(C(=O)COC(=O)c2ccc3ncsc3c2)c1C	-151
O=C(Nc1nccs1)c1cc(-c2ccncc2)nc2ccccc12	-67.1
Nc1c(C(=O)N2CCCCC2)sc2nc3c(cc12)CCCC3	-151
Cc1cc(C(=O)Nc2cc(C(C)(C)C)on2)c(C)o1	-147
COc1cccc(C2=CC(c3ccc(N(C)C)cc3)n3ncnc3N2)c1 (stereo not drawn)	-72
CCCCc1ccc(NC(=O)OC)cc1	-79
Cc1cnc(C(=O)Nc2ccc(OC(F)(F)F)cc2)cn1	-239
Cc1ccc(OCn2c(=O)sc3ccccc32)cc1	-157.5
N/C(=N\OC(=O)C1CCCCC1)c1ccccn1	-118.8
Cc1ccc(/C=N/NC(=O)c2ccc3c(c2)OCCO3)s1	-117.5
C=CCOc1c(Cl)cc(C(=S)N2CCCC2)cc1OCC	-95
COc1cccc(OCc2cc(C(=O)NCc3ccc4c(c3)OCO4)no2)c1	-71
CN(C(=O)c1ccc(NC(=O)c2ccco2)cc1)c1ccccc1	-76
Cc1ccc(NC(=O)O/N=C/c2c(C)nn(C(C)(C)C)c2C)cc1Cl	i
CC(=O)c1c(C)[nH]c(C(=O)NCCc2ccccc2)c1C	-102
COCC1CCN(Cc2nc(-c3cccs3)no2)C1 (stereo not drawn)	-72
Cc1ccc(NC(=O)c2ccc(NCCN)c([N+](=O)[O-])c2)cc1Cl	-85
SMILES	aSyn 5UTR act
Cc1cc(C)n2nc(Nc3ccccc3)cc2n1	-165
CCOc1ccccc1/C=C/C(=O)c1ccc(Cl)cc1	-80
O=C(CSCc1ccccc1)Nc1cccc(F)c1	-127.5
CCOC(=O)N1CCN(C(=O)CCSc2ccccc2)CC1	-108.4
Clc1ccc(OCc2nc3ccccc3[nH]2)cc1	-139.2
COc1ccc(-c2cc3ccc(OCC(N)=O)cc3oc2=O)cc1OC	-65
Nc1nc(Nc2ccccc2)nc(NCc2ccccc2)c1[N+](=O)[O-]	i
O=C(Cc1n[nH]c(=O)c2ccccc12)OCC(=O)c1ccc2c(c1)OCCO2	i
COc1ccc2o/c(=N\O)c(C(=O)Nc3ccc(C)cc3)cc2c1	-281.7
O=C(Nc1ccccc1)Nc1ccccn1	-126
O=C(Nc1ccc(NC(=O)c2cc3ccccc3o2)cc1)c1ccc2c(c1)OCCO2	i
CCOc1ccc2nc(N3CCC(C(=O)N4CCN(c5ncccn5)CC4)CC3)sc2c1	-75.5
O=C1C(Nc2ccccc2)=C(NS(=O)(=O)c2ccccc2)C(=O)c2ccccc21	-74.8
CC(/C=N/NC(=O)c1cccc(F)c1)=C\c1ccccc1	-254.5
CCc1ccc2nc(/N=C(\N)NC(=O)c3ccccc3)nc(C)c2c1	-120
Cc1cccc(-c2noc(-c3cc4ccccc4oc3=O)n2)c1	-158
CC(=O)c1cc(-c2ccccc2)n(CC(=O)NC2CCCC2)c1C	-64.9
NC(=O)C1CC(=O)N(c2ccc(OCc3ccc(F)cc3)cc2)C1 (stereo not drawn)	-113
Cc1nc2cc(-c3ccccc3)sc2c(=O)n1N	i
CC(=O)Nc1cccc(NC(=O)CSc2ncc(-c3ccccc3)[nH]2)c1	-80
COc1ccc(/C(N)=N/OC(=O)C2CCCCC2)cc1	-131.1
COc1ccc(Nc2n[nH]c(C)c2[N+](=O)[O-])cc1	-102
COc1ccc(-c2csc(Nc3ncccn3)n2)cc1C	-76
Cc1ncoc1C(=O)Nc1ccc(Oc2ccccc2)cc1	-104.0
Cc1ccc(Cn2nnnc2CN2CCC(c3nc4ccc(Cl)cc4[nH]3)CC2)cc1	i
SMILES	aSyn 5UTR act
O=C(NCCC1=CCCCC1)c1ccc(CN2CCOCC2)cc1	-73
CNC(=S)Nc1cccc(-c2cnc3ccccc3n2)c1	-143.8
COCCn1ccc2c(OCC(=O)Nc3cc(OC)ccc3OC)cccc2c1=O	-62
CC(=O)Nc1nc(COc2ccccc2)cs1	-137
COc1cccc(NC(=O)c2cc(=O)c3ccccc3o2)c1	-72.2
N#C/C(=C\c1ccc(-c2nc3ccccc3s2)o1)C(N)=O	-71
CN1CCC(Oc2ccc(Sc3ccccc3)cc2)CC1	-77
Cc1ccc(C)c(NS(=O)(=O)c2ccc(-c3cnc(C4CC4)o3)cc2)c1	i
c1ccc2c(-n3cccn3)cccc2c1	-83
CCN1CCN(C(=O)c2cc3c(s2)-c2c(C)cccc2OC3)CC1	-141
O=C(Oc1ccc(/C=N/NC(=O)c2ccccn2)cc1)c1ccc(Br)cc1	-124
Cc1nn(-c2ccc(Br)cc2)c(=O)c2ccccc12	-113
CC(C)(C)c1ccc(C(=O)Nc2cccc3c(=O)[nH][nH]c(=O)c23)cc1	-68.1
Cc1cc(-c2cccc([N+](=O)[O-])c2)nc2ccc3ccccc3c12	-108
Cc1ccc(NC(=O)CC2SCCNC2=O)cc1Cl (stereo not drawn)	-142.8
O=C(/C=C/c1c(F)cccc1Cl)Nc1ncccn1	-228.3
O=C(Nc1nc2c(s1)COc1ccccc1-2)c1cccs1	-104
